An excerpt weighted towards active compounds, which were near 2.7% of everything screened.
ClpP mod: qHTS Assay for Activators of ClpP | ATP-dependent Clp protease proteolytic subunit (Bacillus subtilis (strain 168)), P80244 | purified B. subtilis ClpP, FRET peptide cleavage, 20 min | Potency, µM (titrated, usually from 57.5 µM), for inactives: at the highest dose activity change, negative = active | 1.9% of 340,000 active; active = well fitted falling curve with a large enough effect; inconclusive = small, poorly fitted or top-dose-only effect; inactive = no such curve, though single readings can be large or run the other way; note: potency is the fitted concentration of half-maximal effect; the source files actives as falling curves though it sought activators and does not explain the sign; nearly all actives have a fitted effect of over 65% in size
Target sequence (P80244 whole entry, looked up): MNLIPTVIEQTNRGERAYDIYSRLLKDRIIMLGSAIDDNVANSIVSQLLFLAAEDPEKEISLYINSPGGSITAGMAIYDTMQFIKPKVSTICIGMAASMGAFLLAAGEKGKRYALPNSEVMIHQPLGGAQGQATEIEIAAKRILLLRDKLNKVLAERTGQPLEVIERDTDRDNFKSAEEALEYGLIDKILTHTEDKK
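FRET quenching reversal measured ClpP activation: 10 microg/mL B. subtilis ClpP at pH 8 with the FRET-FV decapeptide, read at 430 nm after 320 nm excitation. The 20-min minus 0-min signal was scaled between DMSO/no-enzyme wells and ADEP (5.8 microM final).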
gsp agonist: activates gsp, the McCune-Albright syndrome mutation. AID 624287. Potency, µM (doses to about 76.9 µM), for inactives: at the top dose activation (cAMP increase), actives largely listed as activators. 0.13% of 340,000 active. gsp mutant cells, cAMP HTRF, 30 min; active = well fitted activation curve with a large enough effect; inconclusive = small, poorly fitted or top-dose-only effect, or another doubt; inactive = no such curve, though single readings can be large or run the other way; cell line not stated here;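 note: phosphodiesterase inhibitor Ro 20-1724 added with compounds to block cAMP breakdown; potency is the fitted concentration of half-maximal effect; nearly all actives have a fitted effect of over 60% in size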
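Cells stably selected in G418 were plated at 2000/well, grown 16-24 hr, then given compounds in DMSO with the PDE inhibitor […] (300 uM solution added) for 30 min at 37C; cAMP was read by HTRF.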
gsp antag: antagonists of gsp mutant (McCune-Albright syndrome) | 0.4% of 340,000 active | gsp-mutant cells, cAMP HTRF, 30 min | Potency, µM (doses to about 76.9 µM), for inactives: at the highest dose activity change, negative = inhibition, usual class: inhibitors; calls by dose curve; cell line not stated here;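 note: intracellular cAMP measured with PDE inhibitor Ro 20-1724 present during compound exposure; potency is the fitted concentration of half-maximal effect; % is set by controls: 0 for no effect and ±100 for the full control effect; nearly all actives have a fitted effect of over 65% in size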
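HTRF cAMP measurement after 30 min RT detection following 30 min, 37C compound treatment alongside […] (added as 300 uM solution) in G418-selected cells seeded at 2000/well and grown 16–24 h.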
RXFP1 agonist: RXFP1 (human) receptor agonism; Q9HBX9; HEK293T-RXFP1 cAMP TR-FRET, 30 min; response scale: percent of porcine relaxin response, buffer zero; Potency, µM (doses to about 57.5 µM), without a hit: top-dose activation, hits mostly activators; 0.3% of 370,000 active; AID 2676; active = well fitted activation curve with a large enough effect; inconclusive = small, poorly fitted or top-dose-only effect; note: potency is the fitted concentration of half-maximal effect; % is set by controls: 0 for no effect and ±100 for the full control effect; nearly all actives have a fitted effect of over 60% in size
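HEK293T cells stably expressing RXFP1 were pretreated with the PDE4 inhibitor Ro 20174, exposed to compounds for 30 min at 37C, lysed, and cAMP was read by TR-FRET. Data normalized to buffer (basal) and 29 nM porcine relaxin (100%).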
RXFP1 antag: RXFP1 (human) relaxin receptor antagonism. Q9HBX9. HEK293-RXFP1, relaxin-stimulated cAMP HTRF, 30 min; active compounds read low. activity change, negative = inhibition, % at 57.5 µM. 0.59% of 350,000 active. AID 1259400;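 active = activity change of -60% or lower, but not beyond a set lower limit; inconclusive = change between -60% and -40%, or beyond the set limit; inactive = change above -40%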; note: % is set by controls: 0 for no effect and ±100 for the full control effect
pAkt inh: Akt phosphorylation inhibition. Neuro2A IGF-stimulated pAkt S473 HTRF, 20 min; active compounds read low. activity change, % for hits at 50 µM. 0.32% of 360,000 active. AID 651550; in the data active = activity change below about -80%; inconclusive = mostly about -51% to -80%; note: % is set by controls: 0 for no effect and ±100 for the full control effect
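Neuro2A cells in DMEM with 0.5% FBS, overnight at 37 deg C, given compound at single 50 µM final, then IGF (6 nM final) for 20 min at 37 deg C. Lysed; phospho-Akt Ser473 by HTRF after 24 h, 665/615 ratio.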
Active calls of the source: *; i = inactive; u = inconclusive; x = no result given; [ ] = another dose, or the depositor's remark.

SMILES	ClpP mod	gsp agonist	gsp antag	RXFP1 agonist	RXFP1 antag	pAkt inh
O=C(COc1ccc(F)cc1)Nc1nnc(S(=O)(=O)N2CCc3ccccc32)s1	-1.5%	x	x	-4.5%	-15.9	x
COC(=O)c1ccccc1NC(=O)NCc1ccccn1	28.2µM*	u	9.2%	-0.3%	-0.3	i
Cc1cccc(S(=O)(=O)Nc2ccc3c(c2)OCCO3)c1	-3.0%	-14.3%	10.1%	-0.3%	-4.0	i
COc1ccc(NS(=O)(=O)c2cc(NC(=O)c3ccc(=O)[nH]c3)ccc2N2CCCC2)cc1	-3.1%	-13.9%	-8.3%	0.4%	5.0	i
CCOc1cc(CNc2ccc(N(C)C)cc2)cc(Br)c1OCC(=O)NC(C)(C)C	-16.2%	-41.1%	u	0.1%	-109.5*	i
COC(=O)Sc1nc(N2CCOCC2)c2c(c1C#N)CC(C)(C)OC2	-0.7%	14.1µM*	14.8%	8.1%	14.9	i
COc1cc(OC)c(OC)cc1/C=C/c1cc[n+](C)c2ccccc12	-4.5%	x	x	x	x	x
Cc1ccc(-c2cc(C(=O)NCCc3ccccn3)c3ccccc3n2)c(C)c1	28.2µM*	-7.2%	-2.0%	0.8%	-3.8	i
CCc1ccc(-n2nc(CO)c(C(=O)NCCCCc3ccccc3)n2)cc1	u	x	x	7.6%	-0.4	x
CCOCCCNC(=O)CN1C(=O)c2c(c3ccccc3n2C)C1c1ccc(OC)cc1 (stereo not given)	31.6µM*	x	x	-0.2%	-5.2	x
COC(=O)c1ccccc1NC(=O)CSc1nccn1C	-2.5%	u	9.4%	-0.3%	-4.8	-98.6%*
CSC1=NSC2=NC(=O)/C(=C/c3coc4ccccc4c3=O)C(=N)N12	-23.5%	-5.1%	u	2.1%	7.4	i
Cc1ccc(Cn2c(/C=C/c3ccco3)nc3ccccc32)cc1	28.2µM*	5.5%	5.0%	1.1%	-23.8	i
CC(=O)Nc1cccc(-n2cc3c(c2-c2ccccc2Cl)c(=O)n(C)c(=O)n3C)c1	28.2µM*	x	x	1.9%	-29.5	x
CCCNC(=O)C1(C)CCCN(CCC(=O)c2ccccc2)C1 (stereo not given)	-1.7%	x	x	x	x	i
Cc1ccc(CNc2oc(-c3ccc(COc4ccc(Cl)cc4)o3)nc2C#N)cc1	u	x	x	0.0%	-4.2	x
COc1ccccc1CNC(=O)CSCc1nc(-c2ccc(OC)c(OC)c2)oc1C	u	x	x	0.6%	-21.0	x
CCNc1nc(Oc2ccc(C(=O)OCC)cc2)nc(SC)n1	-0.2%	-24.1%	-12.0%	1.4%	-10.2	-121.1%*
Nc1ccccc1-c1ccc(Cl)cc1	-1.2%	-18.5%[15.4 µM]	1.3%	x	-4.3	i
CCNC(=O)C1(C)CCCN(C(=O)c2cc(-c3cccs3)oc2C)C1 (stereo not given)	-5.8%	x	x	x	x	i
C/C(=N\NC(=O)c1nc2ccccn2c1C)c1ccc2c(c1)OCO2	-2.5%	9.7%	2.5%	3.6%	6.7	i
Oc1ccccc1Nc1nc(NCc2ccccc2)c2ccccc2n1	-2.0%	1.7%[15.4 µM]	u	0.6%	-79.0*	i
CCc1ccc(NC(=O)Cn2c(=O)n(CCC(C)C)c(=O)c3cccnc32)cc1	-0.9%	x	x	u	x	x
CC(C)(C)c1cc(-c2csc(Nc3ccccc3)[n+]2Cc2ccc(C(=O)O)cc2)cc(C(C)(C)C)c1O	x	8.0%[15.4 µM]	31.6µM*	2.1%	-29.3	i
Cc1ccc2c(c1C)OC(=O)CC2(C)C	31.6µM*	-22.8%	8.7%	2.7%	x	i
SMILES	ClpP mod	gsp agonist	gsp antag	RXFP1 agonist	RXFP1 antag	pAkt inh
COc1ccc(C(C(=O)NC(C)(C)C)n2c(-c3ccc(-c4ccccc4)cc3)nc3ccccc32)cc1 (stereo not given)	4.7%	x	x	x	x	i
O=C(Nc1cccc(-c2nc3ccccc3[nH]2)c1)c1cccc(NC(=O)c2ccco2)c1	u	-15.5%	-3.5%	0.7%	-6.8	i
COc1ccc(N(Cc2ccccc2)C(=O)CSc2nnc(Cn3nnc4ccccc43)o2)cc1	-2.1%	25.3%	28.2µM*	-0.4%	6.0	i
COC(=O)c1ccc(Cn2ccc(=O)[nH]c2=O)cc1	14.1µM*	2.7%[15.4 µM]	-1.7%	x	-6.5	i
Cc1csc(NC(=O)CSc2nnnn2C)n1	-2.8%	6.8%	11.2%	0.0%	1.5	-116.9%*
Cc1ccccc1NC(=O)Cn1c(C)nc2ccc(N)cc2c1=O	28.2µM*	u	3.3%	8.2%	2.3	i
Cc1ccccc1OCCc1c(C)[nH]c(=S)[nH]c1=O	x	11.2%[15.4 µM]	25.7%	0.8%	u	i
Cc1[nH]c2ccccc2c1C(=O)CN1C(=O)C(=O)N(CCC2=CCCCC2)C1=O	-0.3%	11.6%	-24.3%	-0.7%	-15.1	i
Cc1ccccc1C(=O)Nc1ccc2nc(SCCOc3ccccc3)sc2c1	13.4%	x	x	23.9%	x	x
Cc1cccc(-c2cccc(NC(=O)C3CCCN(C(=O)c4csc(C)n4)C3)c2)c1 (stereo not given)	0.2%	u	35.5µM*	0.4%	10.4	i
c1nc2sc3c(c2c2nnnn12)CCC3	14.1µM*	20.1%	10.7%	8.4%	9.6	i
O=C(NC1CCN(Cc2ccccc2)CC1)c1cccc(Br)c1	0.9%	-4.7%[15.4 µM]	-15.3%	0.8%	-16.0	i
CC1CCN(C(=O)Cn2c(-c3cccs3)cc3cc(Cl)ccc32)CC1	35.5µM*	x	x	2.7%	-26.0	x
Cc1ccc(C(=O)Oc2ccc(Br)cc2C(=S)N2CCOCC2)cc1	x	-8.0%[15.4 µM]	-7.8%	-2.5%	-11.8	i
CCOC(=O)Nc1ccc(C)cc1C	0.0%	-2.3%	1.4%	0.6%	2.9	i
Cc1cccc(NC(=O)c2ccc(-n3cccn3)c([N+](=O)[O-])c2)c1	0.2%	-44.0%	-8.1%	2.1%	-6.4	-116.2%*
CC1(C)CC(=O)c2cc(OCC(=O)N3CCOCC3)ccc2O1	28.2µM*	16.4%	9.9%	-0.9%	3.9	i
O=C(NCCN1CCOCC1)c1cc(-c2ccc(F)cc2)nc2ccccc12	25.1µM*	2.5%[15.4 µM]	5.6%	2.0%	-1.7	i
CCOc1ccccc1N1CCN(C(=O)c2cc(-c3cc(OC)ccc3OC)nc3ccccc23)CC1	-24.2%	23.4%	14.1µM*	2.3%	2.4	i
CCc1ccc2oc(C(=O)Nc3cc(C)ccc3C)cc(=O)c2c1	0.2%	x	x	0.1%	-3.7	x
